Compounds without any hit were thinned out: in the full panel of roughly 83,000, 20% have a hit.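 Assay: single dose, 48 h. Readout: percent growth (0 = no net growth; negative = cell death). Active: <10.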 A number with no mark means an inactive call. Activity calls are given as the source filed them.
What follows are compounds tested on SK-MEL-5 melanoma (assay: NCI-60 one-dose screen, 48 h (100 = growth as untreated, 0 = no growth, -100 = all killed)). Details: 10 µM unless noted.

| Structure (SMILES) | growth |
| --- | --- |
| CNc1sc(S(=O)(=O)NC)nc1S(=O)(=O)c1ccc(C)cc1 | 98.4% |
| COc1cccc(N2CCN(C3=C(Cl)C(=O)c4ncccc4C3=O)CC2)c1 | 97.3% |
| O=C1[C@@H]2Cc3c([nH]c4ccccc34)[C@@H](c3ccc(Cl)cc3)N2C(=O)CN1C1CCN(Cc2ccccc2)CC1 | 54.2% |
| CC(=O)OCCCCN1C=C/C(=C\C(=O)n2ccc3ccccc32)c2ccccc21 | 100% |
| CN1CCN(c2ccc(Nc3nc(NCCNS(=O)(=O)c4ccc5ccccc5c4)c4sccc4n3)cc2)CC1 | 86.1% |
| CC1=C(C)C(=O)C(Nc2ccc3c(c2)OCCO3)=C(Br)C1=O | 89.1% |
| C=C(C)[C@@H]1CC[C@]2(C(=O)NC3CCCCC3)CC[C@]3(C)[C@H](CC[C@@H]4[C@@]5(C)CC[C@H](N)C(C)(C)[C@@H]5CC[C@]43C)[C@@H]12 | 92.7% |
| CCOC(=O)c1c(NC(=O)c2ccc(C(F)(F)F)cc2)sc2c3c(ccc12)OCN(C)C3 | 94.7% |
| C#CCN(C)CCCOc1ccc(NCc2ccc(/C=C/C(=O)NO)cc2)cc1Cl | -87.2% (active) |
| COc1cc(/C=N\NC(=O)c2ccc3nc(-c4ccc(Br)cc4)[nH]c3c2)cc(OC)c1OC | 27.5% |
| C=C1CCc2nc(SCC(=O)O)ccc2N1 | 101% |
| CN1CCC[C@]2(C)[C@H]3CC[C@@H]4[C@@H]5[C@H]6OC[C@@]5(CCC6(C)C)CC[C@@]4(C)[C@]3(C)CC[C@H]2C1(C)C | 93.8% |
